# Screening results as filed in PubChem.
# Rab7 wt modul = modulators of GTP binding to Rab7, primary screen, biochemical, wildtype, multiplex bead flow cytometry | 0.055% of 190,000 active | GST-Rab7 beads, fluorescent GTP binding; actives lie on both sides; untreated = 100%, excess cold GTP = 0% | Rab7 GTPase wild type (dog), Bodipy-FL-GTP binding | GTP binding activity (percent of control), % at 10 µM;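 active = fluorescent GTP binding to Rab7 beads changed by at least 20 points from the 100% baseline, either direction, mostly lower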;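 note: median green fluorescence of bound Bodipy-FL-GTP per Rab7 bead population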
# Rac1 act GTP bind = GTP binding modulators of activated mutant Rac1, primary screen, biochemical, bead-based flow cytometry, multiplex, fluorescent GTP; Ras-related C3 botulinum toxin substrate 1 (Homo sapiens), P63000; GST-Rac1 activated beads; actives lie on both sides; 100% means binding = to untreated wells; percent activity (GTP binding), % at 10 µM; 0.11% of 190,000 active; AID 764, 2007;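 active = GTP binding at least 20 percentage points away from the 100% baseline, in either direction, so actives lie on both sides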
# Rac1 wt GTP bind = wildtype Rac1 GTP binding modulators, primary screen, biochemical, GST-Rac1 beads, flow cytometry, multiplex | AID 757, 2007 | 0.27% of 190,000 active | fluorescent GTP binding; actives lie on both sides; 0 = cold GTP competed, 100 = untreated | GTP binding activity (% of control), % at 10 µM;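 active = GTP binding activity at least 20 points away from the 100% control level, either lower or higher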
# Rab2 wt GTP = modulators of GTP binding to Rab2A wildtype, primary screen, biochemical, dog, bead-based flow cytometry, multiplex | Ras-related protein Rab-2A (Canis lupus familiaris), P61105 | GST-Rab2 wt beads, Bodipy-GTP binding | GTP binding activity, % at 10 µM | 0.19% of 190,000 active;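 active = GTP binding activity at least 20 points away from 100%, either lowered or raised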;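 note: 0% = beads with excess unlabeled GTP and 100% = no-compound control corrected for plate trend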
# Cdc42 wt GTP = modulators of GTP binding to wildtype Cdc42, primary screen, biochemical, multiplex bead flow cytometry, Bodipy-GTP | 0.2% of 190,000 active | AID 761, 2007 | percent activity (GTP binding), % at 10 µM | Cell division control protein 42 homolog (Homo sapiens), P60953 | GST-Cdc42 beads; actives lie on both sides;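 active = percent activity GTP binding at least 20 points away from the 100% baseline, either down as inhibitor or up as activator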;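 note: median bead fluorescence of bound Bodipy-FL-GTP at 100 nM; 0% = excess unlabeled GTP control and 100% = no compound control; below 100% means less GTP binding so inhibitor and above means activator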
# Target sequence (P60953 whole entry, looked up): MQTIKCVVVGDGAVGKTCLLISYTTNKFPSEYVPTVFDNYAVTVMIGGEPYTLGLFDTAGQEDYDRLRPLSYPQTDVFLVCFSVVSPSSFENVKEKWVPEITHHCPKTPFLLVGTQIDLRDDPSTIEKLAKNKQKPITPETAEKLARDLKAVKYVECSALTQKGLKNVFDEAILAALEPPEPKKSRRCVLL
# HRas wt GTP bind = modulators of GTP binding to HRas wildtype, primary screen, biochemical, bead-based flow cytometry, multiplex. GTPase HRas (Homo sapiens), P01112. GST-Ras wt beads, Bodipy-FL-GTP binding; actives lie on both sides. GTP binding activity, % at 10 µM. 0.14% of 190,000 active. AID 759, 2007;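 active = GTP binding activity at least 20% away from the 100% baseline, either lowered as inhibitor or raised as activator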;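 note: 0% = unlabeled GTP competition control and 100% = no-compound control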
# Target sequence (P01112 whole entry, looked up): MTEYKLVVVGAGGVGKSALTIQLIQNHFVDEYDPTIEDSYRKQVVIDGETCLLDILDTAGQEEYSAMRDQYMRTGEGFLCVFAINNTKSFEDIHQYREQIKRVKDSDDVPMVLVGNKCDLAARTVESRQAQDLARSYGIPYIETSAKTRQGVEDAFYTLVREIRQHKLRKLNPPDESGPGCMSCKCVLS
# * = called active by the depositor; [ ] = remark or other dose. Hits are enriched below; roughly 0.37% of the tested compounds scored in any of these assays.
SMILES,Rab7 wt modul,Rac1 act GTP bind,Rac1 wt GTP bind,Rab2 wt GTP,Cdc42 wt GTP,HRas wt GTP bind
Cn1nc([N+](=O)[O-])c(C(C#N)c2ccccn2)c(Cl)c1=O (configuration not stated),93,61*,84,80,79*,82
Cc1nc(-c2ccccc2)sc1C(=O)NN,104,114,128*[activator],120*[activator],125*[activator],118
CCOC(=O)c1nn(-c2ccccc2)c(=O)cc1SC(C)C,96,96,97,63*,99,95
Cc1ccccc1Nc1nc(NCc2ccco2)c2ccccc2n1,99,98,100,101,100,102
COc1cccc(/C=N/Nc2ccc(C(=O)O)cc2)c1O,96,97,97,94,96,95
O=C(Nc1cnn(C23CC4CC(CC(C4)C2)C3)c1)c1cnn2cccnc12,117,117,138*[activator],121*[activator],129*[activator],123*[activator]
Cc1cc(/C=c2\sc3nc4ccccc4n3c2=O)c(C)n1-c1ccc(C(=O)O)cc1,94,76*,81,85,78*,88
COc1ccc(N(C(=O)c2cnccn2)C(C(=O)NC2CCCCC2)c2ccc(O)cc2)cc1 (configuration not stated),101,97,98,98,96,100
COc1ccc(C(=O)NNC(=O)CSc2nnc(COc3ccccc3OC)n2C)cc1,96,98,101,98,101,97
COc1ccc(-c2nnc(S/C(=C/c3ccc(Cl)cc3)C(=O)O)o2)cc1,85,73*,81,75*,74*,83
O=C(O)c1cn(CCOc2ccccc2Cl)c2ccccc12,113,115,121*[activator],119,117,113
O=C(COC(=O)c1ccc2c(c1[N+](=O)[O-])C(=O)c1ccccc1C2=O)NC1CC1,91,83,70*,73*,73*,76*
O=C(CC12CC3CC(CC(C3)C1)C2)NCC(c1ccc(F)cc1)N1CCOCC1 (configuration not stated),96,93,93,95,94,95
COc1ccc(-n2cc(-c3ccccc3)c3c(=O)[nH]cnc32)cc1,104,104,121*[activator],106,110,108
COC(=O)c1ccc(/C=N/Nc2nc(-c3ccc(Cl)cc3Cl)cs2)cc1,124*[activator],119,130*[activator],123*[activator],127*[activator],121*[activator]
CCOc1cc(/C=C(/C#N)c2nc3ccccc3[nH]2)ccc1OCc1ccc(C(=O)O)o1,92,86,85,74*,77*,76*
C=CCN1C(=O)/C(=C/C=C2/N(CC)c3ccc(S(=O)(=O)N(C)C)cc3N2CC)SC1=S,96,84,81,86,83,79*
FC(F)c1nc2ccccc2[nH]1,100,97,101,99,100,100
CC1=CC(=O)C=C(C)C1=NOS(=O)(=O)c1ccccc1,90,78*,89,88,91,92
CC1CCN(Cc2c(C(=O)O)nnn2-c2nonc2N)CC1,103,98,100,100,97,100
CCn1nc(C(=O)OCC(=O)c2cc(C)n(Cc3cccs3)c2C)c2ccccc2c1=O,82,74*,78*,76*,77*,83
Cc1ccc2nc3ccc(N4CCCC4)nn3c(=O)c2c1,103,100,106,106,107,104
O=S(=O)(Nc1cccc(-c2cn3cccnc3n2)c1)c1ccc(-c2ccccc2)cc1,96,94,95,95,93,97
O=C(O)c1cc([N+](=O)[O-])ccc1NCc1ccccc1,137*[activator],146*[activator],204*[activator],153*[activator],172*[activator],150*[activator]
CCOc1ccc(NC(=O)NC(=O)N(C(C)C)S(C)(=O)=O)cc1,104,96,100,99,96,99
SMILES,Rab7 wt modul,Rac1 act GTP bind,Rac1 wt GTP bind,Rab2 wt GTP,Cdc42 wt GTP,HRas wt GTP bind
COc1ccc2nc(-n3c(O)c(C4=c5ccccc5=NC4=O)[nH]c3=S)sc2c1,94,91,92,89,93,91
O=C(N=Nc1c(O)[nH]c2ccc([N+](=O)[O-])cc12)c1cc(-c2ccccc2Cl)nc2ccccc12,96,99,100,96,102,96
COc1cccc(Nc2c(F)c(F)c(F)c(F)c2C(=O)O)c1,113,116,131*[activator],113,123*[activator],113
CCN1/C(=C\C=C2\C(=O)N(C)C(=S)N2C)Sc2ccccc21,93,88,88,94,97,83
COc1ccccc1OCCn1cc(C(=O)O)c2ccccc21,109,120*[activator],120*[activator],114,114,111
O=C(O)c1ccc(Nc2nc(-c3cc4ccccc4oc3=O)cs2)cc1O,94,88,79*,87,84,87
O=C(CSc1ccc2nnc(-c3ccc(F)cc3)n2n1)N1CCCc2ccccc21,93,95,97,93,95,91
COc1cccc(Nc2ncc(C(=O)O)c3ccccc23)c1,95,100,102,102,105,104
Cc1ccnc(NS(=O)(=O)c2ccc(NC(=O)C3C4C=CC(C4)C3C(=O)O)cc2)n1 (configuration not stated),103,94,97,99,93,99
Nc1[nH]n(-c2ccccc2)c(=O)c1N=Nc1ccc2c(c1)OCCO2,96,92,94,93,90,92
Cc1ccc(C(=O)Nc2ccnc(-c3cccnc3)n2)cc1,92,94,89,94,94,94
O=C(CCCCCNC(=O)c1ccccc1)N=Nc1c(O)[nH]c2c(Br)cc(Br)cc12,112,90,99,98,92,97
O=C(NC1CCCCC1)C(c1ccc(F)cc1)N(Cc1ccco1)C(=O)CN1C(=O)c2ccccc2S1(=O)=O (configuration not stated),97,97,100,99,95,98
COc1cccc(N2CCN(C(=O)CCCCCNc3nc(=S)[nH]c4ccccc34)CC2)c1,98,89,74*,83,79*,83
O=C(CN(Cc1ccccc1)S(=O)(=O)c1ccccc1)N/N=C/c1ccccc1C(=O)O,100,95,97,95,95,97
O=C1c2ccccc2C(=O)N1CCCCN(C(=O)c1cc2ccccc2oc1=O)c1ccc(Cl)cc1,29*,53*,50*,46*,43*,51*
CCNC(=O)NC(=O)C(C)OC(=O)c1cccn1C (configuration not stated),104,97,96,99,98,97
Cc1ccc(CSc2nnc(-c3ccccc3N)c(=O)[nH]2)cc1,97,100,120*[activator],98,102,98
